Screening results from PubChem BioAssay.
GPR151 ag: human GPR151 activation | 1% of 650,000 active | AID 1508602 | Q8TDV0 | activation, % at 11.2 µM | PathHunter beta-arrestin GPR151 cells, luminescence; in the data active = activation above about 4.9%;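 also: 0% = median of compound wells and 100% = cells with positive control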
Target sequence (Q8TDV0 whole entry, looked up): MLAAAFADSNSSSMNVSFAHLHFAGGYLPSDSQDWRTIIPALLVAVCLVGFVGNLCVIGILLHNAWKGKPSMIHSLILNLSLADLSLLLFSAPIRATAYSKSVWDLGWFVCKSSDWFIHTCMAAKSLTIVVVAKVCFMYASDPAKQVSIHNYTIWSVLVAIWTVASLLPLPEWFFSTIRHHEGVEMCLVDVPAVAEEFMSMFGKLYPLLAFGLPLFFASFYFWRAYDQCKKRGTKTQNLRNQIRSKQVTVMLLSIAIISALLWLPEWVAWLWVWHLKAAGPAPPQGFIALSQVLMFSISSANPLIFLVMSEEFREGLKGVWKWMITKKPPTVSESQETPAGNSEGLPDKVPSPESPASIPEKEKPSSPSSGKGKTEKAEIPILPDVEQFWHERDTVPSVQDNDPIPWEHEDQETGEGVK
FBW7 activator: human FBW7 E3 ligase activation, primary screen. Q969H0. AlphaScreen FBW7–phospho-cyclin E peptide binding, activator screen. normalized activity (activation), % at 26.1 µM. 0.13% of 650,000 active; in the data active = normalized activity above about 1.9%;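 also: purified mutant Fbw7 with reduced substrate affinity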
TEAD-YAP inh: TEAD-YAP interaction inhibition. 1.4% of 640,000 active. HEK-TIYL cells, TEAD-Gal4/YAP UAS-luciferase luminescence. inhibition, % at 9.12 µM; in the data active = inhibition above about 32%;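 also: 0% = median of test compound wells and 100% = reference inhibitor wells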
MITF primary: human MITF inhibition, primary screen. O75030. AlphaScreen MITF homodimerization, bead proximity signal. AID 1259374. 0.91% of 650,000 active. inhibition, % at 2.6 µM; in the data active = inhibition above about 50%;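 also: 0% = vehicle wells with protein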
* hit, by the source's call; . = no result given. In the library only some 3.5% were active in any assay of this set; here they are far more common.

SMILES | GPR151 ag | FBW7 activator | TEAD-YAP inh | MITF primary
COc1ccc(N2CCN(C(CNS(=O)(=O)c3ccc(OC)c(C)c3)c3ccco3)CC2)cc1 (configuration not stated) | 0 | 0 | 6 | 68*
COc1ccc(-c2cn3nc(C)c(C)nc3n2)cc1 | -8 | 0 | 57* | 1
COC(=O)c1cc(Br)ccc1NC(=O)c1cc(OC)c(OC)c(OC)c1 | 1 | 0 | -8 | 9
Cc1cc(-c2cnc(N3CCCC3)nc2C2CCCN(C(=O)c3ccco3)C2)on1 (configuration not stated) | 0 | 0 | 51* | 0
COc1ccc(CNC(=O)C2CC(c3ccccc3F)=NO2)cc1 (configuration not stated) | 0 | 0 | 0 | -11
COc1ccc(CN2CCN(CCCc3ccccc3)C(CCO)C2)c(O)c1 (configuration not stated) | 0 | 1 | 6 | 4
CCCCN1/C(=C/c2ccc3cc(OC)ccc3[n+]2CC)Sc2ccc(OC)cc21 | 2 | -1 | 89* | 18
O=C(O)C1CCCCC1C(=O)Nc1nncs1 (configuration not stated) | 0 | 0 | -2 | -8
COc1ccc(-c2csc3ncn(CC(=O)Nc4ccccc4Cl)c(=O)c23)cc1 | 0 | 0 | 4 | 2
COc1ccc(OCC(=O)Nc2nc3ccccc3[nH]2)cc1 | 3 | 0 | -23 | -11
CCc1ccc2oc(-c3cc(N)ccc3O)nc2c1 | -4 | 1 | 38* | 2
CCCCN1C(C)=CC(=C2C(=O)c3ccccc3C2=O)C=C1C | -3 | 0 | 56* | 5
c1cc(-n2cnc3c(Nc4ccc5c(c4)OCO5)nc(NCCN4CCOCC4)nc32)cs1 | -2 | 0 | 44* | 22
NC(=O)c1ccccc1NC(=S)NC(=O)Cc1ccccc1 | 1 | 0 | 5 | -12
FC(F)(F)c1nc(Nc2ccc(Br)cc2)sc1-c1ccc(Cl)cc1 | 1 | 1 | -7 | 17
CN(C)c1ccc(-c2nc3ccc(N)cc3[nH]2)cc1 | -9 | 0 | 78* | 21
NCC(=O)N1CCC(C(=O)Nc2nc3ccc(-c4ccncc4)cc3s2)CC1 | 0 | -1 | 38* | 8
COc1cc(Nc2nc(NCCCN3CCCC3=O)c3ncn(-c4ccsc4)c3n2)cc(OC)c1OC | -1 | 0 | 54* | 2
O=C1N[C@@H](Cc2ccc(Cl)cc2)C(=O)N2CCN(C(=O)c3ccccc3Cl)C[C@H]12 | 0 | 0 | 9 | -6
CC1CCN(Cc2nnnn2CCCC(=O)NCCCc2cccnc2)CC1 | -1 | 0 | 7 | 2
COC(=O)c1ccc(C)c(NS(=O)(=O)c2ccc3c(c2)OCCO3)c1 | 1 | 0 | 57* | 3
COc1ccc(C(=O)/C(=C\c2ccco2)N2C=CC=CC2=C(C#N)C#N)cc1 | -4 | 0 | 43* | 5
C=CCNC(=O)CCc1nc(-c2ccc(C(C)(C)C)cc2)no1 | -1 | 0 | 35* | 5
C=CCN=c1scc(-c2ccco2)n1/N=C/c1cccs1 | 1 | -1 | 34* | 22
C/C(O)=C/c1nc2cccnc2nc1/C=C(/C)O | -1 | 0 | 7 | 73*
SMILES | GPR151 ag | FBW7 activator | TEAD-YAP inh | MITF primary
CC1CCc2c(sc(NC(=O)c3ccccc3)c2C(=O)O)C1 (configuration not stated) | -4 | 0 | 70* | 16
O=C(CCl)N1CCN(c2ccc([N+](=O)[O-])cc2)CC1 | 0 | 0 | 34* | 7
O=C(CSc1nc2ccccc2n1CC(=O)N1CCCC1)Nc1ccccc1Cl | 0 | 0 | 8 | 3
COc1ccc2sc(Nc3nc(-c4ccccn4)cs3)nc2c1 | 4 | -1 | 37* | 25
CCc1cc(OCCCN2CCNCC2)ccc1Cl | 1 | 0 | -5 | 4
OC[C@@H]1CCCN1c1ccnc2c(-c3ccccc3Cl)cnn12 | -1 | 0 | 48* | 1
Nc1cccc(-c2nc(NCc3cccc(C(F)(F)F)c3)c3ncn(CCN4CCCC4=O)c3n2)c1 | -1 | 0 | 8 | 6
O=C(N/N=C/c1cccc([N+](=O)[O-])c1O)c1cccs1 | 1 | -1 | -46 | 73*
O=C(O)C1CCCCC1C(=O)Nc1ccc(Oc2cccc3ccccc23)cc1 (configuration not stated) | 0 | 0 | 71* | 6
O=C(Nc1nc2c(s1)CN(Cc1ccccc1)CC2)c1ccc2ccccc2c1 | 4 | 0 | 33* | 5
COc1ccc(-c2noc(-c3ccco3)n2)cc1 | -10 | 0 | 60* | -10
C=CCOc1ccccc1CN1CCN(Cc2ccccc2F)C(CCO)C1 (configuration not stated) | -1 | 0 | -15 | -6
CC(=O)c1ccc(NC(=O)CN2CCN(c3ccc(F)cc3)CC2)cc1 | 0 | 0 | -8 | 17
CN(C)/C=C/C=C1\CCC/C(=C\N(C)C)C1=O | 0 | -1 | -14 | 52*
COc1ccccc1CN1CCC(C(=O)N2CCCC2)CC1 | -1 | 0 | -8 | 45
CCOC(=O)C(=N\O)/C(C)=N/NC(=O)CC#N | -1 | 0 | -6 | 71*
N=C1C(c2ccccc2)=C(O)CN1c1ccc(S(=O)(=O)NCc2ccco2)cc1 | 0 | 0 | -5 | -4
CCN(c1ccccc1)S(=O)(=O)c1ccc2[nH]c(=O)ccc2c1 | 0 | 0 | -5 | 13
c1cnc2ccc(Nc3nc(Nc4ccc(N5CCOCC5)cc4)c4ncn(-c5ccsc5)c4n3)cc2c1 | -2 | 0 | 38* | -1
O=S(=O)(c1ccccc1)N1CCN(Cc2ccco2)CC1 | 1 | 1 | -3 | 49
O=C(COC(=O)c1ccc2c(c1)S(=O)(=O)c1ccccc1C2=O)c1ccccc1 | 0 | 0 | 0 | -7
COc1nc(Nc2cccc(C)c2)nc(N2CCCCC2)n1 | 0 | 0 | -7 | 14
COc1ccc(Cl)cc1NC(=O)c1cc(S(=O)(=O)N2CCCCC2)ccc1F | 1 | 0 | 7 | -3
CCN1CCN(S(=O)(=O)c2cc(C(=O)Nc3ccc(Oc4ccccc4)cc3)ccc2F)CC1 | 0 | 0 | 66* | 1
COc1cccc(-c2nc3cc(N)ccc3o2)c1 | -8 | 0 | 49* | 7
SMILES | GPR151 ag | FBW7 activator | TEAD-YAP inh | MITF primary
Cc1nn(C)c(C)c1CN(C)S(=O)(=O)c1ccc2ccccc2c1 | 2 | 0 | 56* | -2
COc1cccc(CC2(C3CCN(Cc4cccnc4)CC3)NC(=O)N(C)C2=O)c1 (configuration not stated) | 1 | 0 | -2 | -5
Cc1cccc(-n2ccnc2CN2CCN(Cc3ccsc3)C(CCO)C2)c1 (configuration not stated) | 0 | 0 | 6 | 8
Cc1ccccc1C(=O)Nc1ccc(-c2nc3ccc(NC(=O)c4ccccc4C)cc3[nH]2)cc1 | 1 | 0 | 76* | 11
CCCC1=NN2C(=N)/C(=C/c3ccc(-c4ccc([N+](=O)[O-])cc4)o3)C(=O)N=C2S1 | -1 | 0 | 1 | 16
Cc1ccccc1C(=O)N1c2ccccc2NC(=O)CC1C (configuration not stated) | -1 | 1 | -2 | 12
COc1cccc(/C=N/NC(=O)c2cc3ccccc3cc2O)c1O | -6 | 0 | 53* | 24
COc1ccccc1/C=N/NC(=O)c1cc(-c2ccc(C)cc2)n[nH]1 | -1 | 0 | 13 | 14
COc1cc2c(cc1O)CCC1C2CC[C@@]2(C)C1CC[C@@H]2O (some centres not stated) | 0 | 0 | . | 12
COC(=O)c1ccc(NC(=O)CSc2nc3ccc(NC(=O)CSc4nnc(C)s4)cc3s2)cc1 | 2 | 0 | -16 | -1
O=C(Cc1ccc([N+](=O)[O-])cc1)N/N=C/c1ccc2ncccc2c1 | 1 | 0 | 12 | -4
